CTSL1 counter – blocks F. hepatica cathepsin L1 in PFM18AAP counter-screen. 300,000 compounds, 0.49% hits. AID 1906. inhibition, % at 5.96 µM. recombinant F. hepatica cathepsin L1, Z-Leu-Arg-MCA fluorescence;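 active means inhibition above the mean of all tested compounds plus 3 SD, set per screening campaign, cut at about 17% in these data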
PAFAH1B2 FP inh – inhibitors of human PAFAH1B2. P68402. recombinant PAFAH1B2, FP-rhodamine activity probe, fluorescence polarization. inhibition, % at 3.39 µM. 340,000 compounds, 1.2% hits. AID 492953;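 active means inhibition above the mean of all tested compounds plus 3 SD, cut at about 24% in these data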
Target sequence (P68402 whole entry, looked up): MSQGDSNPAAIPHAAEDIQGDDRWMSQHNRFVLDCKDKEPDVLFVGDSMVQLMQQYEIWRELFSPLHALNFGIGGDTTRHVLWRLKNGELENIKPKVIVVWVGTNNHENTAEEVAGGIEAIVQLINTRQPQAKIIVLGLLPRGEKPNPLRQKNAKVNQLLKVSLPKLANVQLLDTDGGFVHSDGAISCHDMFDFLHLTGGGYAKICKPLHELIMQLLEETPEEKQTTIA
PAFAH2 inh – PAFAH2 (human) inhibition. Q99487. recombinant PAFAH2, FP-rhodamine activity probe, fluorescence polarization. inhibition, % at 3.39 µM. 340,000 compounds, 0.99% hits;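 active means inhibition above the mean over all tested compounds plus 3 SD, cut at about 30% in these data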;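 further: inhibitors block probe labeling of enzyme so polarization drops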
pPAFAH FP inh – pPAFAH (human) enzyme inhibition; Q13093; recombinant pPAFAH, FP-rhodamine probe fluorescence polarization; inhibition, % at 3.39 µM; 330,000 compounds, 1.5% hits; AID 463082;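 active means inhibition above the mean inhibition across the screen plus 3 SD, cut at about 25% in these data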;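 further: inhibitors block binding of the rhodamine activity-based probe so polarization drops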
PAFAH1B3 inh – PAFAH1B3 (human) inhibition; Q15102; recombinant PAFAH1B3, FP-rhodamine probe, fluorescence polarization; inhibition, % at 3.39 µM; 340,000 compounds, 0.28% hits; AID 492972;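 active means inhibition above the screen-wide average of all tested compounds plus 3 SD, cut at about 25% in these data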
Target sequence (Q15102 whole entry, looked up): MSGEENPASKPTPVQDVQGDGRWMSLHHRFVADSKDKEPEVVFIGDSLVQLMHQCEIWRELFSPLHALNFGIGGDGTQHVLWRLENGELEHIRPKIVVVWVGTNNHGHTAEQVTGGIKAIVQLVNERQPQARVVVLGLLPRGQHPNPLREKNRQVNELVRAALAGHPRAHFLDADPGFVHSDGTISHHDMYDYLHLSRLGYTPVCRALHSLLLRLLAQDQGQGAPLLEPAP
PP5 inh – blocks human protein phosphatase 5 activity; purified PP5c, OMFP substrate fluorescence; 320,000 compounds, 0.18% hits; AID 1987; inhibition, % at 6.7 µM;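 active means inhibition above the campaign's mean inhibition across all tested compounds plus 3 SD, cut at about 9.5% in these data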
pPAFAH confirm – pPAFAH (human) inhibition, confirmed | shares compounds with pPAFAH FP inh | recombinant pPAFAH, FP-Rh probe fluorescence polarization | inhibition, % at 3.39 µM | 2,300 compounds, 72% hits;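 active means mean inhibition of the triplicate above the hit cutoff set for the earlier primary screen, cut at about 25% in these data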
Numbers stand for hits. The list is not random: actives were taken first. Their share in the collection is about 3%.

`CC1=C(/C=C/C(C)=C/C=C/C(C)=C/C(=O)Nc2ccc(O)cc2)C(C)(C)CCC1` gave PAFAH1B2 FP inh inactive, PAFAH2 inh inactive, pPAFAH FP inh 54, PAFAH1B3 inh inactive, PP5 inh inactive and pPAFAH confirm 53.
Screening COc1ccc(-c2cc(=O)oc3c(O)c(O)ccc23)cc1 returned CTSL1 counter inactive, PAFAH1B2 FP inh inactive, PAFAH2 inh inactive, pPAFAH FP inh 43.3, PAFAH1B3 inh inactive, PP5 inh inactive and pPAFAH confirm 79.5.
For COc1ccc(NC(=O)CSc2sc3c(O)cc(=O)[nH]c3c2C#N)c(OC)c1 the results were CTSL1 counter inactive, PAFAH1B2 FP inh inactive, PAFAH2 inh inactive, pPAFAH FP inh 36, PAFAH1B3 inh inactive, PP5 inh inactive and pPAFAH confirm inactive.
COc1cc(C=NNc2ccc(S(=O)(=O)Nc3ccccc3C(=O)O)cc2[N+](=O)[O-])ccc1O was read as PAFAH1B2 FP inh 31, PAFAH2 inh 48, pPAFAH FP inh 63, PAFAH1B3 inh inactive and pPAFAH confirm 78.
O=C(O)c1ccc(-c2sc(Nc3ccccc3)n[n+]2-c2ccc(F)cc2)cc1 was read as CTSL1 counter inactive, PAFAH1B2 FP inh inactive, PAFAH2 inh inactive, pPAFAH FP inh inactive, PAFAH1B3 inh inactive and PP5 inh inactive.
C/C(=N\NC(=O)c1ccc(Cl)c(Cl)c1)c1ccc(Br)s1 was read as CTSL1 counter inactive, PAFAH1B2 FP inh inactive, PAFAH2 inh inactive, pPAFAH FP inh inactive, PAFAH1B3 inh inactive and PP5 inh inactive.
For O=C(CSc1ccc(-c2ccco2)nn1)c1cccc([N+](=O)[O-])c1 the results were CTSL1 counter inactive, PAFAH1B2 FP inh inactive, PAFAH2 inh inactive, pPAFAH FP inh 38, PAFAH1B3 inh inactive, PP5 inh inactive and pPAFAH confirm inactive.
`Clc1ccc(-c2cc(CSc3ccccc3)on2)cc1` gave CTSL1 counter inactive, PAFAH1B2 FP inh inactive, PAFAH2 inh inactive, pPAFAH FP inh inactive, PAFAH1B3 inh inactive and PP5 inh inactive.
Screening COc1ccccc1NC(=O)c1cc2cc(Br)ccc2cc1O returned CTSL1 counter inactive, PAFAH1B2 FP inh inactive, PAFAH2 inh inactive, pPAFAH FP inh 41.9, PAFAH1B3 inh 29.1, PP5 inh inactive and pPAFAH confirm 45.1.
OCCC1CN(Cc2c(F)cccc2Cl)CCN1C1CCCC1 (configuration not stated) was read as CTSL1 counter inactive, PAFAH1B2 FP inh inactive, PAFAH2 inh inactive, pPAFAH FP inh inactive, PAFAH1B3 inh inactive and PP5 inh inactive.
`COc1ccc(OC)c(Nc2cc(-c3ccccc3)nc(N)n2)c1` gave CTSL1 counter inactive, pPAFAH FP inh 43, PP5 inh inactive and pPAFAH confirm 37.
`CCOC(=O)Cc1cc(=O)n2[nH]c(-c3ccc(Cl)cc3)cc2n1` gave CTSL1 counter inactive, PAFAH1B2 FP inh inactive, PAFAH2 inh inactive, pPAFAH FP inh 35, PAFAH1B3 inh inactive, PP5 inh inactive and pPAFAH confirm inactive.
Screening COc1cccc(C(=O)OCC(=O)NCC2CCCO2)c1 (configuration not stated) returned PAFAH1B2 FP inh inactive, PAFAH2 inh inactive, pPAFAH FP inh inactive and PAFAH1B3 inh inactive.
COC(=O)CN(C#N)c1nc(NCc2ccccc2)nc(OC)n1 was read as PAFAH1B2 FP inh inactive, PAFAH2 inh inactive and PAFAH1B3 inh inactive.
Screening Cn1nnnc1SCC(=O)NCc1cc([N+](=O)[O-])ccc1O returned CTSL1 counter inactive, PAFAH1B2 FP inh inactive, PAFAH2 inh inactive, pPAFAH FP inh inactive, PAFAH1B3 inh inactive and PP5 inh inactive.
For Fc1ccc(-[n+]2nc(Nc3ccccc3)sc2-c2c(Cl)cccc2Cl)cc1 the results were CTSL1 counter inactive, PAFAH1B2 FP inh inactive, PAFAH2 inh inactive, pPAFAH FP inh 51, PAFAH1B3 inh inactive, PP5 inh inactive and pPAFAH confirm inactive.
For CCS(=O)(=O)Nc1cccc(C(=O)O)c1 the results were CTSL1 counter inactive, pPAFAH FP inh inactive and PP5 inh inactive.
Screening CCOC(=O)Cc1csc(SCC(=O)Nc2sc3c(c2C(N)=O)CCC3)n1 returned CTSL1 counter inactive, PAFAH1B2 FP inh inactive, PAFAH2 inh inactive, pPAFAH FP inh 37, PAFAH1B3 inh inactive, PP5 inh inactive and pPAFAH confirm inactive.
Screening C=C(C1=CCN(S(=O)C(C)(C)C)[C@@H]1CCO)c1ccccc1 (some centres not stated) returned PAFAH1B2 FP inh inactive, PAFAH2 inh inactive and PAFAH1B3 inh inactive.
`N#C/C(=C\c1cc(O)c(O)c(O)c1)C(N)=O` gave CTSL1 counter inactive, PAFAH1B2 FP inh inactive, PAFAH2 inh inactive, pPAFAH FP inh 42, PAFAH1B3 inh inactive, PP5 inh inactive and pPAFAH confirm inactive.
For Oc1ccc(/C=N/Nc2ccc(Cl)nn2)c(O)c1O the results were CTSL1 counter inactive, PAFAH1B2 FP inh inactive, PAFAH2 inh inactive, pPAFAH FP inh 57.5, PAFAH1B3 inh inactive, PP5 inh inactive and pPAFAH confirm inactive.
Screening O=[N+]([O-])c1cccc(-c2nc(-c3ccccc3)c(-c3cccs3)[nH]2)c1 returned CTSL1 counter inactive, PAFAH1B2 FP inh inactive, PAFAH2 inh inactive, pPAFAH FP inh inactive, PAFAH1B3 inh inactive and PP5 inh inactive.
For COc1ccccc1NS(=O)(=O)c1ccc(C)c(C(N)=O)c1 the results were CTSL1 counter inactive, PAFAH1B2 FP inh inactive, PAFAH2 inh inactive, pPAFAH FP inh 58.1, PAFAH1B3 inh inactive, PP5 inh inactive and pPAFAH confirm inactive.
`Cc1ccc(NC(=S)NC(=O)C2CCCC2)c(Br)c1` gave PAFAH1B2 FP inh inactive, PAFAH2 inh inactive, pPAFAH FP inh inactive and PAFAH1B3 inh inactive.
For Cc1ccc(NS(=O)(=O)c2cc(Br)cnc2N)c(Cl)c1 the results were CTSL1 counter inactive, PAFAH1B2 FP inh inactive, PAFAH2 inh inactive, pPAFAH FP inh inactive, PAFAH1B3 inh inactive and PP5 inh inactive.
O=C(OCc1nnc(-c2cccs2)o1)c1cccnc1Cl was read as PAFAH1B2 FP inh inactive, PAFAH2 inh inactive, pPAFAH FP inh inactive, PAFAH1B3 inh inactive and PP5 inh inactive.
`OCC[C@@H]1C[C@@H](O)[C@H](O)[C@@]2(OCCc3ccccc32)O1` gave CTSL1 counter inactive, PAFAH1B2 FP inh inactive, PAFAH2 inh inactive, pPAFAH FP inh inactive, PAFAH1B3 inh inactive and PP5 inh inactive.
Cc1ccc(S(=O)(=O)Nc2cc(Cl)c(O)c3ncccc23)cc1 was read as CTSL1 counter inactive, PAFAH1B2 FP inh inactive, PAFAH2 inh inactive, pPAFAH FP inh 45.8, PAFAH1B3 inh inactive, PP5 inh inactive and pPAFAH confirm 36.9.
